# HUVEC tox IL1B: cytotoxicity in IL-1B stimulated HUVEC, primary screen, cytotoxicity control for IL-1B NFkB translocation project, imaging, Hoechst nuclear count, IL-1B stimulus | HUVEC cell count loss | cell count reduction, % at 2 µM | hit rate 0.41% among 94,000;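 active = cell count reduction more than 3 SD above the screen-wide mean, cut at about 70% in these data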;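 note: normalized per plate to untreated control cells as the no-loss baseline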
# Smad3 inh: Smad3/FoxH1 peptide binding inhibitors, primary screen, biochemical, TR-FRET; Mothers against decapentaplegic homolog 3 (Homo sapiens), P84022; inhibition, % at 25 µM; hit rate 0.29% among 88,000; TR-FRET Smad3/Dy647-FoxH1 peptide binding, europium anti-His;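 active = compounds that reduce the energy-transfer binding signal between the protein and its labelled peptide by more than half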;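 note: 0% = Smad3 plus labelled peptide maximal FRET and 100% = peptide-only background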
# Target sequence (P84022 whole entry, looked up): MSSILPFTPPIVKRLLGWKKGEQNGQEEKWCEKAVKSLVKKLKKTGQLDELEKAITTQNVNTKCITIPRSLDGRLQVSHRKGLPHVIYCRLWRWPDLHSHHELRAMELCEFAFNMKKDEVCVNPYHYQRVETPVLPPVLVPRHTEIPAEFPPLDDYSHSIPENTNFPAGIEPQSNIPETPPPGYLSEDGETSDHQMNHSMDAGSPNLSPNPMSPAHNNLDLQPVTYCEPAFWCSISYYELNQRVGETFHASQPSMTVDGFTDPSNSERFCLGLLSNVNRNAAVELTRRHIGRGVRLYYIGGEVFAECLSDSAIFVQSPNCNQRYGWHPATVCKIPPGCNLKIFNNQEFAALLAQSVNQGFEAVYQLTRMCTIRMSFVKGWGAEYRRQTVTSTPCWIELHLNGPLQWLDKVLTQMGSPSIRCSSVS
# NFkB transloc inh: inhibitors of IL-1B driven NFkB p65 nuclear import, primary screen, imaging, HUVEC, IL-1B stimulus, high-content imaging | HUVEC IL-1B NFkB p65 nuclear translocation imaging | inhibition, % at 2 µM | hit rate 0.43% among 94,000 | AID 796, 2007;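 active = inhibition above about 30% together with a positive call from visual inspection of the well image, limit read from the data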;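 note: nuclear over cytoplasmic p65 intensity ratio measured by imaging; 0% = IL-1B stimulated DMSO wells and 100% = unstimulated DMSO wells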
# IL1B NFkB pot: enhancers of NFkB p65 translocation in HUVEC – imaging, IL-1B stimulus, high-content imaging, primary screen | hit rate 0.3% among 94,000 | HUVEC IL-1B NFkB p65 nuclear translocation imaging | AID 819, 2007 | activation, % at 2 µM;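 active = activation above 40%, about the mean plus 3 SD, also judged a hit on visual image review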;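 note: percent activation is computed from the nuclear over cytoplasmic p65 intensity ratio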
# * = called active by the depositor; / = no result shown. Only some compounds are listed: those with a hit (about 1.2% of all), similar ones and a draw of the others.
SMILES,HUVEC tox IL1B,Smad3 inh,NFkB transloc inh,IL1B NFkB pot
CCCc1c(O)nc(SCCN(CC)CC)[nH]c1=O,89.4*,0.2,32.3*,-32.2
COC(=O)c1cc(NCc2ccc3c(c2)OCO3)ccc1N1CCOCC1,8.0,6.1,5.9,-5.9
COc1ccc(C(c2nnnn2C2CCCCC2)N2CCN(c3ccc(OC)cc3)CC2)cc1 (stereo not drawn),14.2,-13.3,-56.6,56.6*
O=C(O)C[C@H](NC(=O)CP(=O)(O)O)C(=O)O.[NH-][C@@H]1CCCC[C@H]1[NH-].[Pt],/,40.7,/,/
O=C(O)c1cccc2cccc(-c3cccc4cccc(C(=O)O)c34)c12,/,66.6*,/,/
COc1ccc(N(Cc2cc3cc(OC)ccc3[nH]c2=O)C(=O)c2cccnc2)cc1,-33.8,2.9,-7.5,7.5
COc1cccc2c1[C@H](CO)N1[C@H](C#N)[C@H]3C[C@@H](C(=O)O)[C@@H]([C@@H]1C2)N3C,/,13.7,/,/
Cc1sc2ncn(CCn3cnc4sc(C)c(C)c4c3=O)c(=O)c2c1C,9.4,2.3,57.0*,-57.0
Cn1c(=O)c2c(nc(NCc3ccc4c(c3)OCO4)n2Cc2ccc(F)cc2)n(C)c1=O,-29.2,10.7,44.3*,-44.3
O=C(O)CCNc1ncnc2nc[nH]c12,/,7.9,/,/
O=C(c1cn(-c2ccccc2)nc1-c1ccc(F)cc1)N1CCOCC1,/,18.4,/,/
COc1cc(OC)cc(-c2cc3nc(C)cc(N4CCN(C(=O)c5ccco5)CC4)n3n2)c1,1.7,/,-42.5,42.5*
CC(=O)[C@H]([C@@H](c1ccccc1)N1CCOCC1)N1CCOCC1,/,16.7,/,/
COc1ccc(C2N=C(N)N=C(N)N2c2ccccc2OC)cc1OC (stereo not drawn),-22.4,-5.4,-3.3,3.3
O=C(Nc1nc(-c2ccc(Cl)cc2)cs1)c1cccnc1,3.5,-31.0,6.2,-6.2
COc1ccc(S(=O)(=O)N2CCCC(C(=O)O)C2)cc1 (stereo not drawn),33.3,-9.9,34.3*,-34.3
O=C(O)c1oc(C(=O)O)c(C(=O)O)c1C(=O)O,/,3.1,/,/
COc1ccc(C2CC(=O)C=C(NCCC(C)C)C2)cc1 (stereo not drawn),-8.9,9.3,-51.7,51.7*
Cc1sc2ncn(CCC(=O)O)c(=O)c2c1C,-19.4,10.3,-3.0,3.0
O=C(O)c1cc(NCc2ccc3c(c2)OCO3)ccc1N1CCOCC1,-24.5,-4.2,54.5*,-54.5
c1ccc(-c2cc3c(ccc4nonc43)nn2)cc1,27.4,-2.5,-56.6,56.6*
CCOc1cc(C)c(C(C)C)cc1S(=O)(=O)NCc1ccccn1,84.6*,-1.8,100.3*,-100.3
CN1CC=C2C(C#N)=C(N)C(C#N)(C#N)C(c3ccsc3)C2C1 (stereo not drawn),1.8,2.8,-9.7,9.7
C=CCc1cc(C=O)cc(OC)c1OCc1ccc(Cl)cc1,93.3*,/,-0.2,0.2
O=C(c1cn(-c2ccccc2)nc1-c1ccncc1)N1CCCCC1,92.2*,16.0,23.6,-23.6
SMILES,HUVEC tox IL1B,Smad3 inh,NFkB transloc inh,IL1B NFkB pot
COc1ccc2[nH]c(=O)c(CN(C(=O)c3cccnc3)c3ccccc3)cc2c1,-4.3,1.2,-66.9,66.9*
CCCc1cc2c(c(NC(C)=O)n1)c(=O)oc1ccccc12,78.4*,-2.4,19.3,-19.3
CN(C)CCCN1c2ccccc2C(C)(C)c2ccccc21,/,2.6,/,/
CN(C)S(=O)(=O)N(CC(=O)Nc1ccccc1F)c1ccccc1,78.8*,/,-5.7,5.7
CCCC(=O)C1=C(O)C(C(=O)OC)C(C)(C)CC1=NC(C)C (stereo not drawn),9.6,-9.9,-9.4,9.4
Cn1c(=O)c2c(nc(N/N=C/c3ccccc3C(=O)O)n2C)n(C)c1=O,/,9.9,/,/
O=c1[nH]c2ccc(Cl)cc2c(-c2ccccc2)c1CN1CCOCC1,-2.8,9.2,-112.9,112.9*
Cc1cc(OCC(=O)N(C)C)c2c(-c3ccccc3)cc(=O)oc2c1,5.1,3.6,11.4,-11.4
CC(C)(C)COS(=O)OCC(C)(C)C,/,3.4,/,/
Nc1ccc(S(=O)(=O)c2ccc(NC(=O)c3cccnc3)cc2)cc1,/,56.7*,/,/
CC(C)=C[C@H]1[C@H](COC(=O)c2cc3c(cc2Cl)OCO3)C1(C)C,/,5.1,/,/
Cc1cc(OCc2nc(N)nc(N)c2-c2ccc(Cl)c(Cl)c2)ccc1[N+](=O)[O-],/,55.8*,/,/
Cc1ccc(-c2c3c(=O)n(C)c(=O)n(C)c3c3c(C)cc(C)nn23)cc1,/,0.0,/,/
CCc1nc(N)nc(N)c1-c1ccc(Cl)cc1,/,-0.3,/,/
Nc1nc2c(c(=O)[nH]1)CN(CCCN1CCOCC1)CN2,/,72.5*,/,/
Cc1ccc(-c2nc(NC(=O)c3nn(C)cc3[N+](=O)[O-])sc2C)cc1C,66.2,/,45.2*,-45.2
COc1ccc(S(=O)(=O)N2CCCC(C(=O)NC3CCCCC3)C2)cc1 (stereo not drawn),2.5,11.5,-1.6,1.6
CN1CC=C2C(C#N)=C(N)C(C#N)(C#N)[C@H](c3cccc(Cl)c3)C2C1 (stereo partly drawn),-41.7,-7.5,33.8*,-33.8
O=C(O)[C@H](/C=C/c1ccccc1)c1ccccc1,/,-10.2,/,/
C=CCNC(=S)N1CCN(CCN=CC2=C(O)CC(c3ccco3)CC2=O)CC1 (stereo not drawn),93.3*,7.1,53.7*,-53.7
CCCCn1ccnc1C(=O)c1cc(S(=O)(=O)N2CCOCC2)ccc1C,-11.9,17.0,54.8*,-54.8
COCCCn1c(Cc2csc(Nc3ccccc3)n2)nnc1SCC(N)=O,-32.7,15.3,-15.6,15.6
CCCC(=O)N1CCc2cc(OC)c(OC)cc2C1c1cc2cc3c(cc2[nH]c1=O)OCO3 (stereo not drawn),-2.1,14.1,3.2,-3.2
COc1cccc(C(O)c2cnc(C(C)C)n2C)c1OC (stereo not drawn),/,5.7,/,/
O=C(C1CCCN(S(=O)(=O)c2ccc(Br)s2)C1)N1CCCCCC1 (stereo not drawn),-2.9,-3.8,32.8*,-32.8
SMILES,HUVEC tox IL1B,Smad3 inh,NFkB transloc inh,IL1B NFkB pot
C[C@@]12CCC(=O)C=C1CC[C@H]1[C@H]2[C@@H](O)C[C@]2(C)[C@@H]1CC[C@@]2(O)C(=O)CO,/,-3.6,/,/
COc1cc2c(cc1OC)C(c1cc3cc(OC)c(OC)cc3[nH]c1=O)N(C(=O)C1CC1)CC2 (stereo not drawn),-8.3,6.1,-44.9,44.9*
CC1(C)O[C@@H]2O[C@H]([C@@H]3COC(C)(C)O3)[C@H](N)[C@@H]2O1,/,10.5,/,/
Cc1ccc(C(=O)OCn2ncc(Cl)c(Cl)c2=O)cc1,19.8,/,79.4*,-79.4
O=C(O)c1ccc(C(=O)O)c(C(=O)O)c1.[NH-][C@@H]1CCCC[C@H]1[NH-].[Pt],/,28.0,/,/
Cc1ccc(-n2c(-c3cc(C)n(C)n3)n[nH]c2=S)cc1,-19.0,/,-12.8,12.8

# Assay outcomes from PubChem.
